Nrf2 activator = Nrf2 pathway activation; AREc32 ARE-luciferase reporter (MCF7-derived line), luminescence, 24 h; Potency, µM (doses to about 46.1 µM), most hits filed as activators; 0.31% of 410,000 active; note: nearly all actives have a fitted effect of over 65% in size
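Luminescent ARE reporter assay in AREc32_Fluc cells: overnight plating at 37 deg C, 24 hr compound incubation, Steady-Glo added, 30 min RT before reading.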
S2 tox = reduces viability in counter-screen for ATXN expression inhibitors; S2 cells (HEK-293 line with an ATXN2-luciferase reporter) viability, CellTiter-Fluor protease fluorescence, 24 h; Potency, µM (doses to about 56.7 µM), usual class: cytotoxic; 0.49% of 400,000 active; AID 651635; note: nearly all actives have a fitted effect of over 40% in size
Nrf2 block = Nrf2 pathway inhibition; AID 504444; Potency, µM (top dose mostly 46 µM), most hits filed as inhibitors; A549 ARE-Fluc reporter, luciferase luminescence, 18-24 h; 2.1% of 360,000 active; note: nearly all actives have a fitted effect of over 60% in size
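A549 ARE_Fluc cells, 5000/well, 5% FBS OPTI-MEM; compounds in dose-response, 18-24 h at 37 °C/5% CO2; CellTiter-Fluor viability read (Ex 405/Em 525), then BugLite luciferase luminescence = Nrf2 activity.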
A549 tox = kills or reduces viability of A549 cells in Nrf2 counter-screen | AID 504648 | 0.16% of 390,000 active | Potency, µM (doses to about 46 µM), hits mostly inhibitors | A549 ARE-Fluc cells, CellTiter-Fluor viability, 18-24 h
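A549 ARE_Fluc cells in 5% FBS OPTI-MEM were exposed to compounds in concentration-response for 18-24 h at 37 deg C. Viability was read by CellTiter-Fluor fluorescence (Ex 405/Em 525) after 30 min, before the luciferase read.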
ATXN2 expr inh = inhibitors of ATXN2 expression; HEK-293 ATXN2-luciferase reporter, luminescence, 24 h; Potency, µM (top dose mostly 57 µM), actives largely listed as inhibitors; 0.72% of 360,000 active; note: nearly all actives have a fitted effect of over 55% in size
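ATXN2-luciferase reporter cells (luciferase flanked by upstream and downstream ATXN2 gene portions) were treated 24 h at 37 °C with compounds at up to 57 uM. SteadyGlo luminescence gave expression; GF-AFC fluorescence gave viability.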
Of the large screens only hits and unclear results are named; the others gave an inactive call; ! = not confirmed by another sample. This is a sample that favours compounds with a hit; in the whole collection about 2.9% have one here. Calls come from the whole dose curve; as a rule, active = well fitted curve in the direction sought with a large enough effect; inconclusive = small, poorly fitted or top-dose-only effect, or another doubt; inactive = no such curve, though single readings can be large; an effect the other way counts as inactive or inconclusive.

Cc1c(N/N=C(\C#N)C(=O)c2ccccc2)c(=O)n(-c2ccccc2)n1C	S2 tox inconclusive, Nrf2 block inconclusive, A549 tox 21µM, ATXN2 expr inh 14µM
Cc1ccc(C(=O)Nc2ncc([N+](=O)[O-])s2)cc1	S2 tox inconclusive, Nrf2 block inconclusive, ATXN2 expr inh 2.82µM
O=C(CN(Cc1ccc(Br)cc1)S(=O)(=O)c1ccccc1)NCc1cccnc1	none
O=C(CCN1C(=O)/C(=C/c2ccccc2F)SC1=S)Nc1ccccn1	none
CC(C)Cn1cnc2c(N)nc3ccccc3c21	ATXN2 expr inh 22µM!
COc1ccc(C(C)=O)c(O)c1	ATXN2 expr inh 15.3µM (no result: Nrf2 activator, S2 tox, Nrf2 block, A549 tox)
COc1cc(=O)n2c(c1C(=O)NC(C)c1ccco1)CCN(C(=O)c1cccc(C)c1)CC2 (stereo not drawn)	none (no result: Nrf2 activator, Nrf2 block, A549 tox, ATXN2 expr inh)
CC[C@H](C)[C@H](NC(=O)OCc1ccccc1)C(=O)OCC(=O)N(C)CC(=O)Nc1ccccc1Cl	none
Cc1ccc(-c2nnc(Nc3cccc(O)c3)c3ccccc23)cc1S(=O)(=O)N1CCOCC1	S2 tox inconclusive, Nrf2 block 16.4µM, A549 tox inconclusive, ATXN2 expr inh inconclusive
CCOC(=O)C1=C[C@@H](C(C)(C)C)N(S(=O)(=O)c2ccccc2C)[C@H]1c1ccc(Cl)cc1	none (no result: Nrf2 block, A549 tox)
Cc1cc(C)cc(NC(=O)CSc2nnc(Cn3c(=O)sc4ccccc43)n2C)c1	none
Cc1ccc(S(=O)(=O)CCC(=O)Nc2ccccc2N2CCCC2)cc1	none
CNC(=O)c1ccc2c(c1)N(Cc1cc(C)ccc1C)C(=O)c1ccccc1S2	none (no result: S2 tox, Nrf2 block, ATXN2 expr inh)
Cc1ccc2c(CN3CCCCC3)cc(=O)oc2c1C	none
O=[N+]([O-])c1ccc(-[n+]2ccc3ccccc3c2)c([N+](=O)[O-])c1	S2 tox 11.2µM, A549 tox inconclusive, ATXN2 expr inh inconclusive
Cc1nc2sc(C(c3ccco3)N3CCC(C)CC3)c(O)n2n1 (stereo not drawn)	none
COc1ccccc1/C=N/OCc1ccc(C#N)cc1	Nrf2 block 18µM
CCSc1nnc(NC(=O)C(C(F)(F)F)C(F)(F)F)s1	Nrf2 activator inconclusive
COc1ccc(NC(=O)c2nc(S(=O)(=O)Cc3cccc(C)c3)ncc2Cl)c(OC)c1	none (no result: ATXN2 expr inh)
Oc1ccc(Cl)cc1N=Nc1ccccc1	Nrf2 activator inconclusive (no result: ATXN2 expr inh)
Cc1nnsc1S(=O)c1ccc(Cl)cc1 (stereo not drawn)	Nrf2 activator inconclusive (no result: ATXN2 expr inh)
Cc1[nH]c2ccc(C(=O)Nc3ccncc3)cc2c1C	Nrf2 block 12µM (no result: ATXN2 expr inh)
CCN(CC)S(=O)(=O)c1nnc(NC(=O)COc2ccc(Cl)cc2)s1	Nrf2 block 4.1µM
CN(CC(=O)O/N=C(\N)c1ccc([N+](=O)[O-])cc1)S(=O)(=O)c1ccc2ccccc2c1	Nrf2 block inconclusive
N#Cc1nc(Nc2ccc3ccccc3c2)nc(NC2CCCC2)n1	none (no result: Nrf2 activator, S2 tox, ATXN2 expr inh)
CN(Cc1ccccc1)C(=O)c1ccc(NC(=O)Cc2cccc(NC(=O)C3CCCN(C(=O)CCc4ccccc4)C3)c2)cc1 (stereo not drawn)	Nrf2 block 20.6µM
CCOC(=O)c1ccc(N2C(=O)c3n[nH]c(-c4cccs4)c3C2c2ccc(CC)cc2)cc1 (stereo not drawn)	Nrf2 block 16µM, A549 tox inconclusive (no result: S2 tox, ATXN2 expr inh)
COc1ccc(NC(=O)CN2C(=O)c3ccccc3S2(=O)=O)cc1OC	none
C[C@@H]1CCCCCCCCC(=O)OCCN[C@H](C)CCCCCCCCC(=O)OCCN[C@H](C)CCCCCCCCC(=O)OCCN1	S2 tox 20µM, ATXN2 expr inh inconclusive
Cc1cncn1CCc1nc2c3ccccc3nc(SCC(=O)Nc3cccc(Cl)c3)n2n1	S2 tox 16µM, A549 tox 16µM, ATXN2 expr inh 25µM
CCS(=O)(=O)Nc1ccc(-c2cc(-c3ccccc3)c3cc(C)ccc3n2)cc1	Nrf2 block 23.1µM, A549 tox inconclusive
Nc1nc(CCl)nc(Nc2ccc3ccccc3c2)n1	Nrf2 activator inconclusive, S2 tox 3.4µM, ATXN2 expr inh 3.8µM
Cc1ccc(NC(=O)/C(=C/c2cccc([N+](=O)[O-])c2)NC(=O)C2CCCCC2)c(C)c1	Nrf2 block 9.2µM
CC1CC(C)CN(S(=O)(=O)c2ccc3c(c2)oc(=O)n3CC(=O)N(C)Cc2ccccc2)C1 (stereo not drawn)	none
COc1ccc(NC(=O)/C=C/c2cc(Br)ccc2OC)cc1	none
Nc1ccc(C(=O)N2CCN(S(=O)(=O)c3ccc4c(c3)OCCCO4)CC2)cc1[N+](=O)[O-]	Nrf2 block 25.9µM, A549 tox inconclusive
O=C(NCCCN1CCCCC1)c1ccc2c(c1)NC(=O)c1ccccc1S2	S2 tox inconclusive (no result: ATXN2 expr inh)
COc1cccc(CN2C(=O)CN(C3CCCCC3)C(=O)C2c2ccc(OC(C)C)c(OC)c2)c1 (stereo not drawn)	none (no result: S2 tox, Nrf2 block, ATXN2 expr inh)
CCS(=O)(=O)N1CCc2cc(C(=O)NCCc3ccc(OC)c(OC)c3)ccc21	Nrf2 block 18µM, A549 tox inconclusive
CN(C(=O)c1cccc(NC(=O)Cc2ccc(NC(=O)C3CCN(C(=O)CCc4ccccc4)CC3)cc2)c1)C1CC1	none
COc1ccc(CNC(=O)c2cccc3c(-c4cccc(C(N)=O)c4)coc23)cc1OC	S2 tox 18µM, ATXN2 expr inh 32µM (no result: Nrf2 block, A549 tox)
Cc1ccc(C(=O)Nc2c(N)nc(SCC(=O)Nc3cc(C)on3)[nH]c2=O)cc1	none
CCCNC(=O)Cc1c(C)n(C(=O)c2ccc(Cl)cc2)c2ccc(OC)cc12	Nrf2 block 18.4µM
CC(C)(C)c1ccc(C(=O)Nc2ccc(O)c3c(=O)cc(-c4cccc(Cl)c4)oc23)cc1	none
Cc1cc(Cl)ccc1OC(C)C(=O)Nc1ccc(S(=O)(=O)Nc2cnc3ccccc3n2)cc1 (stereo not drawn)	Nrf2 block 8.2µM
Cc1cc(=O)oc2cc(OCC(=O)NCC3CCCO3)ccc12 (stereo not drawn)	none (no result: ATXN2 expr inh)
CC1C(=O)N(Cc2cn(CCC3OCCO3)nn2)CCS(=O)(=O)N1Cc1ccc(-c2ccc(Cl)cc2)cc1 (stereo not drawn)	S2 tox 31.6µM, ATXN2 expr inh inconclusive (no result: Nrf2 block, A549 tox)
O=C(NNC(=O)c1ccccc1OCc1ccc(F)cc1)c1ccccc1O	S2 tox inconclusive, ATXN2 expr inh 15.8µM
C[C@H](CO)N1C[C@H](C)[C@@H](CN(C)S(=O)(=O)c2cccs2)Oc2ccc(NC(=O)CCC(F)(F)F)cc2C1=O	S2 tox inconclusive
Clc1cccc(-c2nnc(SCc3nc4ccccc4[nH]3)n2Cc2ccco2)c1	none

Screening data: PubChem BioAssay, National Center for Advancing Translational Sciences (NCATS)
